# Experimental data as given in the supplement of paper PMC11219838.
# Test system: Meloidogyne hapla J2
# Experiment: proportion of mobile M. hapla J2 relative to DMSO control (fraction of DMSO control); higher = more viable, less nematicidal, active = 0.7 or less
# Conditions: 60 µM; 5 days; temperature: 20 °C
# How it was run: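 About 25 M. hapla J2 were added per 96-well well in distilled water, and compound was pinned to 60 µM final (0.6% v/v DMSO). Sealed plates were shaken at 200 rpm for 5 days at 20 °C, then 2 µL 1 M NaOH was added before microscopic mobility scoring. Mobility was divided by the mean of eight DMSO wells on the same plate, and two biological replicates were averaged.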
row,SMILES,proportion of mobile M. hapla J2
1,Cc1nnc(CSc2nnc(-c3ccc(Cl)cc3)o2)o1,0.926 (inactive)
2,Cc1c(C(=O)CSc2nnc(-c3ccccc3)o2)c2ccccc2n1C,0.957 (inactive)
3,COc1ccc(-c2noc(-c3ccc(C)cc3Cl)n2)cc1,0.969 (inactive)
4,CCc1ccc(NC(=O)CSc2nnc(-c3ccco3)o2)cc1,0.899 (inactive)
5,O=C(CSc1nnc(-c2ccc(Br)cc2)o1)Nc1ccc2ccccc2c1,0.866 (inactive)
6,COc1ccc(OC(C)c2nc(-c3ccccn3)no2)cc1 (stereo not drawn),1.03 (inactive)
7,Cc1ccc(-c2nc(-c3ccncc3)no2)c(Cl)c1,0.979 (inactive)
8,COC(=O)c1ccc(CSc2nnc(-c3ccc(OC)cc3)o2)cc1,1.02 (inactive)
9,CCNC(=O)c1ccccc1-c1nc(-c2ccc(F)cc2)no1,0.998 (inactive)
10,N#Cc1ccccc1NC(=O)CSc1nnc(-c2ccccc2)o1,0.955 (inactive)
11,CCSc1nnc(-c2ccc(Cl)cc2Cl)o1,0.607 (active)
12,Cc1cc(OC(C)c2nc(-c3cccnc3)no2)ccc1Cl (stereo not drawn),0.862 (inactive)
13,N#Cc1ccc(CSc2nnc(-c3ccco3)o2)cc1,0.607 (active)
14,O=C(CSc1nnc(-c2ccccc2Cl)o1)Nc1ccccn1,0.946 (inactive)
15,O=C(CSc1nnc(-c2ccc(Cl)cc2)o1)NCc1ccccc1,0.901 (inactive)
16,Cc1ccc(OC(C)c2nc(-c3ccc4c(c3)OCO4)no2)cc1C (stereo not drawn),0.943 (inactive)
17,COc1ccc(C(=O)CSc2nnc(-c3cccc(Br)c3)o2)cc1,1.04 (inactive)
18,COc1cccc(-c2noc(COc3ccc(C)cc3C)n2)c1,0.941 (inactive)
